Source: PubChem BioAssay (NCI)
This is part of a sample that, as a whole, favours compounds with a hit. Of some 83,000 tested, about 20% had one in any assay.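 Percent growth is the endpoint: 0 to 100 indicates growth inhibition (40 means 60% inhibition), 0 means no net growth, and negative values indicate cell death.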 A number with no mark means an inactive call. Activity calls are given as the source filed them.

Test system: SK-MEL-5 melanoma
Assay: NCI-60 one-dose screen, 48 h (100 = growth as untreated, 0 = no growth, -100 = all killed)
Details: 10 µM
Description: Growth inhibition of the SK-MEL-5 human tumor cell line is measured as a screen for anti-cancer activity. Cells are grown in 96 well plates and exposed to the test compound for 48 hours. Compounds are tested at a single concentration, which is 10^-5 M for most compounds. The reported endpoint is percent growth (GI% or GIPRCNT), where numbers from 0 - 100% represent growth inhibition, and numbers from -100% - 0 represent cell death. For example, a value of 40 represents 60% growth inhibition. A value of 0 means no net growth occurred over the course of the experiment. A value of -40 indicates 40% of cells at the beginning of the experiment died by the end of the experiment. A value of -100 means all cells are dead at the end of the experiment.
NCI-60 Human Tumor Cell Lines Screen was performed using the standard one-dose NCI protocol, which is described in more detail at https://dtp.cancer.gov/discovery_development/nci-60/default.htm.
Compounds with GIPRCNT values below 10 were considered active. Activity score was based on GIPRCNT using the following formula: […]
Score is 0 for GIPRCNT values of 100 or above, 50 for GIPRCNT values of 0, and 100 for GIPRCNT values of -100.

Q: Which growth does the source give for `CCOP(=O)(OCC)C(NC(C)=O)C(=O)SCCN` (stereo not given) here?
A: The growth was 99.1%.

Q: `COP(=O)(CC(F)(F)C(F)(F)F)OC` was tested. Which growth did it give?
A: Its growth is 80.8%.

Q: With `CC(C)N=C([Se])NC(=O)c1ccccc1` as the compound, how does the growth read?
A: The growth was -57.1% (active).

Q: Which growth does the source give for `CC12OOC(C)(OO1)C2CCC(=O)OCCNc1ccnc2cc(Cl)ccc12` (stereo not given) here?
A: Its growth is 36.5%.

Q: How did the growth turn out when `O=C(/C=C/c1ccco1)c1nc2ccccc2n1Cc1ccc(Br)cc1` was run?
A: Its growth is 57.5%.

Q: For `O=C(/C=C/c1ccc(Cl)cc1)c1nc2ccccc2n1Cc1ccc(Br)cc1`, which growth is on record?
A: The growth was 85%.

Q: With `C#CCCCN(CCNc1ccnc2cc(Cl)ccc12)C(=O)CCC(=O)O[C@@H]1O[C@@H]2OC3(C)CC[C@H]4[C@H](C)CC[C@@H]([C@H]1C)[C@@]24OO3` as the compound, how does the growth read?
A: Its growth is -36.1% (active).

Q: Which growth does the source give for `COc1cc(OC)c(S(=O)(=O)N(CCCl)CCCl)cc1C(=O)/C=C/c1ccc(C)cc1` here?
A: Its growth is 97.5%.

Q: `COc1cc(OC)c(/C=C/C(=O)c2nc3ccccc3n2Cc2ccc(F)cc2)c(OC)c1` was tested. Which growth did it give?
A: Its growth is 88.6%.

Q: How did the growth turn out when `O=C(NC([Se])=NC1CCCCC1)c1ccccc1` was run?
A: The growth was 18%.

Q: For `N#C[Se]CC(=O)Nc1cccc(C(F)(F)F)c1`, which growth is on record?
A: The growth was -73.4% (active).

Q: `C[C@H]1[C@@H](CC(=O)N[C@@H](Cc2coc3ccccc23)B(O)O)O[C@@H]2OC3(C)CC[C@H]4[C@H](C)CC[C@@H]1[C@@]24OO3` was tested. Which growth did it give?
A: The growth was -97.2% (active).

Q: `C=CC[Se]C(=O)c1ccc(C(=O)[Se]CC=C)s1` was tested. Which growth did it give?
A: The growth was -70.8% (active).

Q: How did the growth turn out when `CC(C)N=C([Se])NC(=O)c1cccs1` was run?
A: The growth was -59.7% (active).

Q: With `COCCOCCOCCOc1ccc(-n2cc(-c3ccc(O[C@H]4O[C@@H]5OC6(C)CC[C@H]7[C@H](C)CC[C@@H]([C@H]4C)[C@@]57OO6)cc3)nn2)cc1` as the compound, how does the growth read?
A: Its growth is -24.4% (active).

Q: Which growth does the source give for `O=C(/C=C/c1cccc(Br)c1)c1nc2ccccc2n1Cc1ccc(F)cc1` here?
A: Its growth is 58.3%.

Q: For `COc1ccc(OC)c(/C=C/C(=O)c2nc3ccccc3n2Cc2ccc(F)cc2)c1`, which growth is on record?
A: The growth was -21.1% (active).

Q: For `CC1=C(CCC=O)C2=C(C)C3(CC3)[C@@](C)(O)C(=O)C2=C1`, which growth is on record?
A: Its growth is -100% (active).

Q: For `C[C@H]1[C@H](OC(=O)CCC(=O)N(CCCc2cn(-c3ccc(C#N)cc3)nn2)CCNc2ccnc3cc(Cl)ccc23)O[C@@H]2OC3(C)CC[C@H]4[C@H](C)CC[C@@H]1[C@@]24OO3`, which growth is on record?
A: The growth was 22.9%.

Q: Which growth does the source give for `COc1ccc(/C=C/C(=O)c2nc3ccccc3n2Cc2ccc(Br)cc2)cc1` here?
A: The growth was 83.3%.

Q: `CC[C@]12C=CCN3CC[C@@]4(c5ccc(OC)cc5N(C)[C@H]4[C@@](O)(C(=O)OC)[C@@H]1OC(=O)CCC[P+](C1CCCCC1)(C1CCCCC1)C1CCCCC1)[C@@H]32` was tested. Which growth did it give?
A: Its growth is -98.4% (active).

Q: With `COc1cc2cc(C(=O)N3C[C@@H](CCl)c4c3cc(OC(=O)N3CCN(C(=O)CCC(=O)N5CCN(C)CC5)[C@@H]5CSSC[C@@H]53)c3ccccc43)[nH]c2c(OC)c1OC` as the compound, how does the growth read?
A: Its growth is -100% (active).

Q: Which growth does the source give for `O=C(/C=C/c1ccco1)c1nc2ccccc2n1Cc1ccc(F)cc1` here?
A: The growth was 86.5%.

Q: `CC12CCC3(CCC(=O)NCCCNc4ccnc5cc(Cl)ccc45)[C@@](C)(OO[C@]3(C)O1)O2` was tested. Which growth did it give?
A: Its growth is 14.2%.

Q: `O=C([Se]C1C=CCCC1)c1ccc(C(=O)[Se]C2C=CCCC2)s1` (stereo not given) was tested. Which growth did it give?
A: Its growth is -88.8% (active).

Q: With `COC(=O)C[C@](O)(CCC(C)C)C(=O)O[C@@H]1C(OC)=C[C@]23CCCN2CCc2cc4c(cc2[C@H]13)OCO4` as the compound, how does the growth read?
A: The growth was -95.4% (active).

Q: With `O=C(/C=C/c1ccc(Cl)cc1Cl)c1nc2ccccc2n1Cc1ccc(F)cc1` as the compound, how does the growth read?
A: The growth was 74.5%.

Q: How did the growth turn out when `COC(=O)c1ccc(-n2cc(CCCN(CCNc3ccnc4cc(Cl)ccc34)C(=O)CCC(=O)O[C@@H]3O[C@@H]4OC5(C)CC[C@H]6[C@H](C)CC[C@@H]([C@H]3C)[C@@]46OO5)nn2)cc1` was run?
A: The growth was -70.1% (active).

Q: For `CC[C@@]12CC(C(=O)OC)=C3Nc4cc5c(cc4[C@@]34CCN(C[C@H]3O[C@H]31)[C@@H]24)[C@@H]1[C@H](O5)[C@@H](O)[C@@]2(CC)CC(C(=O)OC)=C3Nc4cc(OC)ccc4[C@@]34CCN1[C@@H]24`, which growth is on record?
A: The growth was -85.1% (active).

Q: With `CC(=O)Oc1ccccc1C(=O)[Se]C(=NC(C)C)NC(C)C` as the compound, how does the growth read?
A: The growth was -84.4% (active).

Q: For `CC[C@]12C=CCN3CC[C@@]4(c5ccc(OC)cc5N(C)[C@H]4[C@@](O)(C(=O)OC)[C@@H]1OC(=O)CCCC[P+](c1ccc(OC)cc1)(c1ccc(OC)cc1)c1ccc(OC)cc1)[C@@H]32`, which growth is on record?
A: Its growth is -97% (active).

Q: How did the growth turn out when `CC12OOC(C)(OO1)C2CCC(=O)NCCNc1ccnc2cc(Cl)ccc12` (stereo not given) was run?
A: The growth was 93.9%.

Q: `O=C(/C=C/c1cccc(Br)c1)c1nc2ccccc2n1Cc1ccc(Br)cc1` was tested. Which growth did it give?
A: The growth was -26.4% (active).

Q: Which growth does the source give for `CC(C)C[C@H](NC(=O)CNC(=O)C[C@H]1O[C@@H]2OC3(C)CC[C@H]4[C@H](C)CC[C@@H]([C@H]1C)[C@@]24OO3)B(O)O` here?
A: The growth was -90.2% (active).

Q: With `CN(C)CCc1cn(C2CCC2)c2cccc(O)c12` as the compound, how does the growth read?
A: The growth was 46.6%.

Q: For `C[C@H]1[C@H](OC(=O)CCC(=O)N(CCCc2cn(-c3ccc(CN4CCOCC4)cc3)nn2)CCNc2ccnc3cc(Cl)ccc23)O[C@@H]2OC3(C)CC[C@H]4[C@H](C)CC[C@@H]1[C@@]24OO3`, which growth is on record?
A: Its growth is -90% (active).

Q: Which growth does the source give for `CC1=C2C(=C[C@@](C)(COP(=O)(Oc3ccccc3)Oc3ccccc3)[C@@H]2O)C(=O)[C@@](C)(O)C12CC2` here?
A: The growth was -99.2% (active).

Q: How did the growth turn out when `C=CCN=C([Se])NC(=O)c1ccc2c(c1)OCO2` was run?
A: Its growth is 90.8%.

Q: Which growth does the source give for `CC(=O)Oc1ccccc1C(=O)NC([Se])=NC1CCCCC1` here?
A: Its growth is -80% (active).

Q: `C[C@H]1[C@@H](Oc2ccc(-c3cn(-c4ccnc5cc(Cl)ccc45)nn3)cc2)O[C@@H]2OC3(C)CC[C@H]4[C@H](C)CC[C@@H]1[C@@]24OO3` was tested. Which growth did it give?
A: Its growth is 20.3%.
